Holding throughout (conditions): mRNA level, 48 h; actives raise or lower the signal
Read-out in experiment [1]: Early growth response protein 1 (EGR1) transcription factor, EGR1 (gene 1958)
The experiment is described as follows: LTEA_HepaRG_EGR1: Life Technologies and Expression Analysis (LTEA) Assay for Early growth response protein 1 (EGR1) transcription factor using HepaRG (AID 2283490). The method, boiled down:
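Differentiated HepaRG cells in serum-free induction medium exposed 48 hours, duplicate, to 8 half-log concentrations up to 100 uM in 0.5% DMSO. EGR1 mRNA measured by TaqMan qRT-PCR, normalized to ACTB, GAPDH, POLR2A; bidirectional fit versus DMSO.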

Read-out in experiment [2]: Ezrin (EZR), EZR (gene 7430)
Kind of experiment: LTEA_HepaRG_EZR: Life Technologies and Expression Analysis (LTEA) Assay for Ezrin (EZR) using HepaRG (AID 2283491). The method, boiled down:
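EZR transcript levels came from Fluidigm qRT-PCR and were normalized to three housekeeping genes after 48 h chemical exposure of HepaRG cells. Dosing used an 8-point half-log series with a 100 uM top concentration in 0.5% DMSO, tested in duplicate; both directions were fitted versus vehicle.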

Read-out in experiment [3]: Cytochrome P450 3A7 (Homo sapiens) (UniProt P24462)
The experiment is described as follows: LTEA_HepaRG_CYP3A7: Life Technologies and Expression Analysis (LTEA) Assay for CYP3A7 using HepaRG (AID 2283492). In a few lines:
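CYP3A7 transcript levels were read by TaqMan qRT-PCR on Fluidigm arrays after 48 h chemical exposure of human HepaRG cells, with housekeeping-gene normalisation. Eight half-log concentrations up to 100 uM in 0.5% DMSO were tested in duplicate.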

Read-out in the next experiment: CYP3A5 (gene 1577)
The experiment is described as follows: LTEA_HepaRG_CYP3A5: Life Technologies and Expression Analysis (LTEA) Assay for CYP3A5 using HepaRG (AID 2283493). In a few lines:
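mRNA induction or loss of CYP3A5 assessed in HepaRG after 48 h dosing, 100 uM top concentration, duplicate wells; TaqMan qRT-PCR with ACTB, GAPDH, POLR2A normalization; 0.5% DMSO as negative control.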

Read-out in experiment [4]: Fatty Acid-Binding Protein 1 (FABP1), FABP1 (gene 2168)
Kind of experiment: LTEA_HepaRG_FABP1: Life Technologies and Expression Analysis (LTEA) Assay for Fatty Acid-Binding Protein 1 (FABP1) using HepaRG (AID 2283494). In a few lines:
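Differentiated human HepaRG cells exposed 48 h in serum-free induction medium to eight half-log concentrations up to 100 uM (0.5% DMSO), duplicate. FABP1 mRNA by qRT-PCR, normalised to ACTB, GAPDH, POLR2A; bidirectional fitting against DMSO.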

Read-out in experiment [5]: Cytochrome P450 4A22 (Homo sapiens) (UniProt Q5TCH4)
The experiment is described as follows: LTEA_HepaRG_CYP4A22: Life Technologies and Expression Analysis (LTEA) Assay for Cytochrome P450 4A22 (CYP4A22) using HepaRG (AID 2283495). In a few lines: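 HepaRG, 48 h post-plating -> serum-free induction medium; dosed 48 h, duplicate, 8 conc. (100 uM top, half-log), 0.5% DMSO. Readout: CYP4A22 mRNA by qRT-PCR, ACTB/GAPDH/POLR2A normalization; gain/loss fit relative to DMSO.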

Read-out in experiment [6]: Cytochrome P450 7A1 (Homo sapiens) (UniProt P22680)
Kind of experiment: LTEA_HepaRG_CYP7A1: Life Technologies and Expression Analysis (LTEA) Assay for Cytochrome P450 7A1 (CYP7A1) using HepaRG (AID 2283496). In a few lines:
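Gene expression endpoint in human HepaRG liver cells treated for 48 h with test chemicals (up to 100 uM, 0.5% DMSO). Values come from bidirectional concentration-response fitting versus DMSO.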

Read-out in experiment [7]: Glutathione S-Transferase (GSTA2), GSTA2 (gene 2939)
Kind of experiment: LTEA_HepaRG_GSTA2: Life Technologies and Expression Analysis (LTEA) Assay for Glutathione S-Transferase (GSTA2) using HepaRG (AID 2283497). In a few lines: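 Differentiated human HepaRG cells were exposed in duplicate for 48 h in serum-free induction medium, 8 points from 100 uM top in half-log steps, 0.5% DMSO. GSTA2 mRNA was measured by TaqMan qRT-PCR, normalized to ACTB, GAPDH and POLR2A; bidirectional fit versus DMSO.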

Read-out in experiment [8]: Glutamate-cysteine ligase catalytic (GCLC), GCLC (gene 2729)
Kind of experiment: LTEA_HepaRG_GCLC: Life Technologies and Expression Analysis (LTEA) Assay for Glutamate-cysteine ligase catalytic (GCLC) using HepaRG (AID 2283498). In a few lines: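 Differentiated HepaRG cells exposed 48 h in serum-free induction medium, eight-point half-log series topping at 100 uM in 0.5% DMSO, duplicates. GCLC mRNA by qRT-PCR normalized to ACTB, GAPDH and POLR2A, fitted bidirectionally versus DMSO.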

Read-out in experiment [9]: growth arrest and DNA damage 45 (GADD45G), GADD45G (gene 10912)
Kind of experiment: LTEA_HepaRG_GADD45G: Life Technologies and Expression Analysis (LTEA) Assay for growth arrest and DNA damage 45 (GADD45G) using HepaRG (AID 2283499). The method, boiled down: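 HepaRG, 48 h exposure, top 100 uM, half-log 8-point series, 0.5% DMSO vehicle, duplicates. Readout: GADD45G transcript by qRT-PCR (Fluidigm array), housekeeping-normalised (ACTB/GAPDH/POLR2A). Bidirectional curve fit vs DMSO baseline.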

Read-out in experiment [10]: Glutamate-cysteine ligase regulatory (GCLM), GCLM (gene 2730)
Kind of experiment: LTEA_HepaRG_GCLM: Life Technologies and Expression Analysis (LTEA) Assay for Glutamate-cysteine ligase regulatory (GCLM) using HepaRG (AID 2283500). In a few lines:
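Human liver HepaRG cultures receive test chemicals for 48 hours at up to 100 uM in 0.5% DMSO. GCLM expression is measured by qRT-PCR and analysed for increases or decreases against vehicle.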

Read-out in experiment [11]: Glutathione S-transferase M3 (GSTM3), GSTM3 (gene 2947)
The experiment is described as follows: LTEA_HepaRG_GSTM3: Life Technologies and Expression Analysis (LTEA) Assay for Glutathione S-transferase M3 (GSTM3) using HepaRG (AID 2283501). In a few lines: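 qRT-PCR read-out of GSTM3 transcript, normalized to three housekeeping genes, from human HepaRG cells after 48 h chemical exposure. Eight-point half-log series, top 100 uM, 0.5% DMSO vehicle; gain or loss fitted relative to DMSO baseline.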

Read-out in experiment [12]: Heat shock 70 kDa protein 1 (HSPA1A), gene 3303
Kind of experiment: LTEA_HepaRG_HSPA1A: Life Technologies and Expression Analysis (LTEA) Assay for Heat shock 70 kDa protein 1 (HSPA1A) using HepaRG (AID 2283502). In a few lines: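 HSPA1A induction in human HepaRG liver cells is measured after 48 h of chemical treatment (100 uM maximum, 0.5% DMSO vehicle). Expression comes from qRT-PCR normalized to endogenous controls.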

Read-out in experiment [13]: Hypoxia-inducible factor 1-alpha (Homo sapiens) (UniProt Q16665)
Kind of experiment: LTEA_HepaRG_HIF1A: Life Technologies and Expression Analysis (LTEA) Assay for Hypoxia-inducible factor 1 (HIF1A) Trancription factor using HepaRG (AID 2283503). The method, boiled down: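 HepaRG, 48 h exposure, 8-pt half-log series from 100 uM, 0.5% DMSO vehicle, duplicates. Readout: HIF1A transcript by qRT-PCR (Fluidigm array), housekeeping-normalised. Bidirectional curve fit vs DMSO baseline.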

Read-out in the next experiment: HGF (gene 3082)
The experiment is described as follows: LTEA_HepaRG_HGF: Life Technologies and Expression Analysis (LTEA) Assay for Hepatocyte Growth Facto (HGF) using HepaRG (AID 2283505). The method, boiled down:
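HepaRG, 48 h dosing, 8-pt half-log series from 100 uM in 0.5% DMSO, duplicates. Readout: TaqMan qRT-PCR of HGF mRNA, housekeeping-normalized; bidirectional curve fit vs DMSO baseline.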

Read-out in experiment [14]: Insulin Like Growth Factor 1 (IGF1), IGF1 (gene 3479)
The experiment is described as follows: LTEA_HepaRG_IGF1: Life Technologies and Expression Analysis (LTEA) Assay for Insulin Like Growth Factor 1 (IGF1) using HepaRG (AID 2283506). The method, boiled down:
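Using human HepaRG liver cells, IGF1 transcript induction or suppression is measured 48 h after dosing across eight concentrations capped at 100 uM. Values derive from bidirectional concentration-response fitting with DMSO as baseline.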

Read-out in experiment [15]: Intercellular Adhesion Molecule 1 (ICAM1), ICAM1 (gene 3383)
Kind of experiment: LTEA_HepaRG_ICAM1: Life Technologies and Expression Analysis (LTEA) Assay for Intercellular Adhesion Molecule 1 (ICAM1) using HepaRG (AID 2283507). The method, boiled down: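 HepaRG, 48 h exposure, 8-pt half-log series from 100 uM, 0.5% DMSO vehicle, duplicates. Readout: TaqMan qRT-PCR mRNA, housekeeping-normalized (ACTB/GAPDH/POLR2A). Bidirectional curve fit vs DMSO baseline.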

Read-out in experiment [16]: Insulin-like growth factor-binding protein 1 (IGFBP1), IGFBP1 (gene 3484)
The experiment is described as follows: LTEA_HepaRG_IGFBP1: Life Technologies and Expression Analysis (LTEA) Assay for Insulin-like growth factor-binding protein 1 (IGFBP1) using HepaRG (AID 2283508). The method, boiled down: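 qRT-PCR mRNA read-out (TaqMan, Fluidigm array), normalised to three housekeeping genes; HepaRG cells, 48 h exposure, 8-pt half-log series from 100 uM, 0.5% DMSO vehicle; bidirectional curve fit vs DMSO baseline.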

Read-out in experiment [17]: Interleukin 6 (IL6), IL6 (gene 3569)
Kind of experiment: LTEA_HepaRG_IL6: Life Technologies and Expression Analysis (LTEA) Assay for Interleukin 6 (IL6) using HepaRG (AID 2283509). The method, boiled down:
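HepaRG cells exposed in duplicate for 48 h to eight half-log concentrations, top 100 uM, in 0.5% DMSO serum-free induction medium. mRNA measured by qRT-PCR, normalized to ACTB, GAPDH and POLR2A. Bidirectional fit versus DMSO.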

Read-out in experiment [18]: 3-Hydroxy-3-Methylglutaryl-CoA Synthase 2 (HMGCS2), HMGCS2 (gene 3158)
Kind of experiment: LTEA_HepaRG_HMGCS2: Life Technologies and Expression Analysis (LTEA) Assay for 3-Hydroxy-3-Methylglutaryl-CoA Synthase 2 (HMGCS2) using HepaRG (AID 2283504). In a few lines:
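qRT-PCR read-out of HMGCS2 transcript, normalised to three housekeeping genes, in HepaRG cells after 48 h chemical exposure. Eight-point curves from 100 uM, half-log dilutions, 0.5% DMSO vehicle; gain or loss fitted relative to DMSO baseline.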

Calls of active or inactive are those of the source. How the source made its calls: active means hit-call score of the fitted dose curve at least 0.9, where 1 is the maximum; inactive means score below 0.9.

Sequence of Cytochrome P450 3A7 (Homo sapiens) (P24462 whole entry, looked up): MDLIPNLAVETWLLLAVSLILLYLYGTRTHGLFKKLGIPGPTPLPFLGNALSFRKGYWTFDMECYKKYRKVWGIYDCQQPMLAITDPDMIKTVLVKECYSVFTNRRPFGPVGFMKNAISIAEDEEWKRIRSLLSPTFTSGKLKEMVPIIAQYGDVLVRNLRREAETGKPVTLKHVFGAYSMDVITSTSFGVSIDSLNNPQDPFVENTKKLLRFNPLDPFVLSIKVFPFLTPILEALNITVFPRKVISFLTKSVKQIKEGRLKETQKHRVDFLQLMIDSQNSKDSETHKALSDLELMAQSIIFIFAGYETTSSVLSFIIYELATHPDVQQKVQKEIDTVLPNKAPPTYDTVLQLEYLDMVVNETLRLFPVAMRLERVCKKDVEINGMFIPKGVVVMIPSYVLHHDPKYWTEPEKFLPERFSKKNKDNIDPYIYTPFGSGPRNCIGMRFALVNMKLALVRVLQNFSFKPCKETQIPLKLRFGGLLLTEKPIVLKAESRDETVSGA
Sequence of Hypoxia-inducible factor 1-alpha (Homo sapiens) (Q16665 whole entry, looked up): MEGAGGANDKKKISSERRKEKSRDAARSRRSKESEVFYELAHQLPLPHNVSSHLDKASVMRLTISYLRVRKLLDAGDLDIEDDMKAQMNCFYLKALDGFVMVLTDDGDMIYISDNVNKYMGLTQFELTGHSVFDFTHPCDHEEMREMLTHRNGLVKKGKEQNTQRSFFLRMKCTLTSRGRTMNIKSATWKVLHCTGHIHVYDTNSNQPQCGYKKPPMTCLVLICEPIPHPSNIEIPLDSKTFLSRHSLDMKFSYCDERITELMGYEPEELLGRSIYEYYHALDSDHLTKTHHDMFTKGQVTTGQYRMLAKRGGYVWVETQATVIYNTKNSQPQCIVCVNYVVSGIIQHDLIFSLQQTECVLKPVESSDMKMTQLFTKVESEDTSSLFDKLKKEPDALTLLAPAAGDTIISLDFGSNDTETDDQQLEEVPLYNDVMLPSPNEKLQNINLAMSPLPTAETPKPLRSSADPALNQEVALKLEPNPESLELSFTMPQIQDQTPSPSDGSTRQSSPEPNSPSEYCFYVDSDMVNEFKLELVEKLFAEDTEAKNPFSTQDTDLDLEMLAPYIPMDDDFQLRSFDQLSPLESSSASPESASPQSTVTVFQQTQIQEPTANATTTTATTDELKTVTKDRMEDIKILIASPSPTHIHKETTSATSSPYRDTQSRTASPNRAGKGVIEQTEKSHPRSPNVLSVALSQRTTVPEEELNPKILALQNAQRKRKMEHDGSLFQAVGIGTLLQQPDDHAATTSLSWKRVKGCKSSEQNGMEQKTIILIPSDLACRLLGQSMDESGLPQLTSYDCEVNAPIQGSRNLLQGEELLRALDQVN

Consider `CCCCC(CC)COC(=O)CCCCCCCC(=O)OCC(CC)CCCC` (centres undefined), for which the result (in [1]; in [2]; in experiment [3]; in the experiment with CYP3A5 (gene 1577); in experiment [4]; in experiment [5]) was inactive. The call in [6], in experiment [7], in experiment [8], in experiment [9], in experiment [10] and in [11] was inactive. The outcome (in experiment [12]; in [13]; in the experiment with HGF (gene 3082); in experiment [14]; in experiment [15]; in experiment [16]) was inactive. For the same compound, in experiment [17], the compound was called inactive.
Turning to `CCCCCCCCCC[N+](C)(C)[O-]`, the call (in experiment [1]; in experiment [2]; in [3]; in the experiment with CYP3A5 (gene 1577); in experiment [4]; in experiment [5]) was inactive. Also, the outcome in experiment [6], in [7], in experiment [8], in [9], in [10] and in experiment [11] was inactive. The compound was classed as inactive (in experiment [12]; in experiment [13]; in the experiment with HGF (gene 3082); in experiment [15]; in experiment [16]; in experiment [17]).
What is called AC50 is the concentration at which the activity in the assay is half-maximal. In the case of `CCC(C)N(C)C(=O)c1cc2ccccc2c(-c2ccccc2Cl)n1` (centres undefined), the call in experiment [1], in [2], in experiment [3], in [6], in experiment [7] and in [8] was inactive. In addition, the call (in [12]; in experiment [18]; with HGF (gene 3082); in experiment [15]; in [17]) was inactive. Further, the concentration at half-maximal activity (AC50) with CYP3A5 (gene 1577) was 31.8 µM (active); in experiment [5], 13.1 µM (active); in experiment [9] it was 8.59 µM (active); in [14], 21.6 µM (active); in [16] it was 57.6 µM (active).
Turning to `O=C1NC(=O)C(c2ccccc2)(c2ccccc2)N1`, the compound was called inactive (in experiment [1]; in experiment [2]; with CYP3A5 (gene 1577); in experiment [6]; in experiment [8]; in experiment [9]). Besides, the call (in [11]; in [12]; in experiment [18]; in the experiment with HGF (gene 3082); in [15]; in experiment [16]) was inactive. Besides, the compound was called inactive in experiment [17]. Also, the AC50 in experiment [4] is 17.9 µM (active); in experiment [5], 9.92 µM (active); in experiment [7] it was 9.92 µM (active).
